Only some compounds are listed: those with a hit (about 4.5% of all), similar ones and a draw of the others.
PrPC TRFRET – reduces human prion protein on the cell surface. inhibition, % at 13.8 µM. P04156. 370,000 tested, 0.43% active. cell surface PrPC, TR-FRET read-out; in the data active means inhibition above about 24%; further: 0% = median of the test wells and 100% = reference compound wells
Mtb FBA inh – inhibitors of M. tuberculosis fructose-bisphosphate aldolase; purified M. tuberculosis FBA, fluorescence read-out; P9WQA3; 360,000 tested, 2.3% active; AID 588726; inhibition, % at 1 µM;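 further: 0% = vehicle and 100% = reference inhibitor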
Target sequence (P9WQA3 whole entry, looked up): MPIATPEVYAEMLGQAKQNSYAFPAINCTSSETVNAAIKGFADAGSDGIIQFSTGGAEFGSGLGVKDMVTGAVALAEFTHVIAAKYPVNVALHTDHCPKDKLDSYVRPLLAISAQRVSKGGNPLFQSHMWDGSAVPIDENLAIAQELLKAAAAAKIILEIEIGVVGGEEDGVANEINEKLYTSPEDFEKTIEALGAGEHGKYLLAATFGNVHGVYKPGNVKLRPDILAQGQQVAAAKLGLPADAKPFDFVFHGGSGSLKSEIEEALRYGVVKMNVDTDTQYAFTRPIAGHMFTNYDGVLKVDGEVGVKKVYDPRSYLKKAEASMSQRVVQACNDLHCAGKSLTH
PrP 5UTR inh – suppresses PrP 5' UTR mRNA reporter expression. cell-based PrP 5' UTR mRNA reporter, plate reader. 340,000 tested, 0.35% active. inhibition, % (no concentration beside the values). AID 488862; in the data active means inhibition above about 52%; further: 0 = median of the neutral control wells
GDH-TPI counter-1 – GDH-TPI coupled enzyme inhibition counter-screen; inhibition, % at 4.8 µM; GDH-TPI coupled enzyme counterscreen, NADH absorbance; 360,000 tested, 1.2% active; in the data active means inhibition above about 30%;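 further: 0% = DMSO wells and 100% = wells lacking the enzyme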
PfHsp40 yeast – compounds rescuing yeast from Plasmodium falciparum HSP40 toxicity; S. cerevisiae expressing PfHsp40, growth rescue, ATP luminescence; growth rescue, % at 12.5 µM; 340,000 tested, 0.68% active; AID 504582; in the data active means growth rescue above about 28%, passing the limit was not always enough;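 further: yeast W303a lacking pdr1 and pdr3 grown in galactose medium; growth measured after three days at 30 °C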
BJeLR viability – BJeLR cell viability loss; BJeLR (HRASV12) viability, CellTiter-Glo ATP luminescence, 48 h; inhibition, % (no concentration beside the values); 300,000 tested, 0.17% active; in the data active means inhibition above about 50%
Mtb FBA confirm – Mtb FBA inhibition, confirmed | shares compounds with Mtb FBA inh | purified M. tuberculosis FBA, fluorescence read-out | inhibition, % at 1 µM | 5,600 tested, 78% active | AID 651616;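 further: 0% = vehicle wells and 100% = reference inhibitor wells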
GDH-TPI counter-2 – counter-screen for M. tuberculosis FBA inhibitors: GDH-TPI coupled enzyme inhibition | GDH-TPI coupled enzyme counterscreen, fluorescence | AID 652141 | shares compounds with Mtb FBA inh | inhibition, % at 1 µM | 5,600 tested, 81% active; in the data active means inhibition above about 10%
GDH-TPI DR – GDH-TPI dose response counter-screen for Mtb FBA | shares compounds with Mtb FBA inh | GDH-TPI coupled enzyme assay, fluorescence, artifact counterscreen | IC50, µM | 170 tested, 79% active; call rule not given here
* hit, by the source's call; . = not tested or not shown; + = active, no number. Unless noted, no stated cut-off is given here; in the data, active means inhibition above about 27%; inactive means the rest.

SMILES	PrPC TRFRET	Mtb FBA inh	PrP 5UTR inh	GDH-TPI counter-1	PfHsp40 yeast	BJeLR viability	Mtb FBA confirm	GDH-TPI counter-2	others
CCN(CC)CCN(Cc1cc2cc3c(cc2[nH]c1=O)OCO3)C(=S)NCCCN(C)C	-2.6	35.2*	-1.4	30.4	13.1	-6.6	30.1*	27.8*
CCn1c(O)c(/C=C2\C=NN=C2c2ccc(C)cc2)sc1=S	8.5	-0.9	-25.5	9.4	1.7	-2.8	.	.
Cc1cccc2cc(C#N)c(NCCNC(=S)NCCCN3CCOCC3)nc12	-8.2	30.6*	-9.7	-5.7	-0.2	0.5	145.8*	107.5*
CC(C)[C@H](N)C(=O)N[C@@H](Cc1ccccc1)C(=O)N1CCC2CCN(S(=O)(=O)c3ccccc3)CC21 (stereo not given in full)	-6.5	.	.	.	.	.	.	.
COc1ccc(-c2c(C)oc3c(CN4CCOCC4)c(O)ccc3c2=O)cc1	-0.6	103.8*	-13.9	10.1	0.1	-0.3	59.9*	50.7*
Cc1cc(OCC(=O)N2CCC(O)CC2)c2c(C)cc(=O)oc2c1	.	99.9*	0.9	3.9	-0.5	7.3	141.9*	104.7*
CCC1=C(OC(=O)N(CC)CC)N2C(=O)OC(=NCc3ccccc3)[C@]2(C)[C@H]2C1=CC[C@H]1C(=O)N(c3ccccc3)C(=O)[C@H]12	5.8	3.9	4.2	-3.6	-0.3	3.3	.	.
Cc1nn(-c2ccc3ccccc3c2)c(=O)c2ccccc12	-12.1	1.3	-67.1	9.3	-1.2	2.1	.	.
CCOC(=O)C1CC(c2ccccc2)=NN1c1ccccc1 (stereo not given)	-12.8	71.7*	.	22.7	.	.	35.0*	28.2*
Cc1cccc(NC(=S)N(CCCN(C)C)Cc2cc3cc4c(cc3[nH]c2=O)OCO4)c1	-2.9	27.4*	-18.1	16.4	-0.4	-0.3	7.6	-4.0
CCOC(=O)C1=C(c2ccccc2)OC(N)=C(C#N)C1c1ccncc1 (stereo not given)	3.1	43.4*	-7.0	5.6	-0.6	-12.7	66.7*	65.7*
Cc1cc(C)cc(C(=O)OCCN2CCN(C3CN(Cc4cn(Cc5ccccc5F)nn4)S(=O)(=O)C3)CC2)c1 (stereo not given)	-3.8	.	.	.	.	.	.	.
COc1ccc(-c2cc3nc4ccccc4n3c(N)c2C#N)cc1	-4.7	40.8*	-119.7	30.4	2.6	-1.0	+	+
O=c1[nH]nc(-c2cc(-c3ccccc3)nc3ccccc23)o1	-18.1	65.0*	.	29.0	.	.	121.6*	93.7*
CCOC(=O)N1CCN(C(=O)C[C@H]2C[C@@]3(C(=O)OC)C(=C[C@H](C(C)C)O[C@@H]3C3CC3)N(CCC3=CCCCC3)C2=O)CC1	-0.6	.	.	.	.	.	.	.
Cc1cc(OCC(=O)N2CCC(C(=O)O)CC2)c2c(C)c(C)c(=O)oc2c1	-4.3	86.6*	-17.1	8.8	6.7	2.1	-5.2	-6.5
COCc1cc(=O)n2[nH]c(-c3ccc(C)cc3)cc2n1	2.7	35.0*	-34.2	2.8	-2.2	-5.9	152.4*	107.6*
Cc1cc(NCCO)c2cc(O)ccc2n1	-8.6	90.4*	.	14.6	-1.4	-14.3	105.4*	126.6*
COc1ccc(CN2C[C@]3(C=C(C)Cn4c(=O)n(-c5ccccc5)c(=O)n43)N=C2NC(=O)c2ccccc2)c(OC)c1	0.0	.	.	.	.	.	.	.
COc1ccc(S(=O)(=O)NC2CC3CCC2C3)cc1Cl (stereo not given)	5.1	1.8	-10.7	9.5	-0.3	-12.0	.	.
CCC(=O)c1ccccc1OCCCn1cncn1	-1.1	27.0*	-7.0	7.3	-0.6	4.2	112.2*	83.6*
COc1cc(C2CC(=O)Oc3cc4c(cc32)OCO4)cc(OC)c1OC (stereo not given)	-4.9	-0.3	-13.1	12.7	-0.3	.	.	.
C(=C\c1ccco1)/C1=NN(c2ccccc2)C(c2ccco2)C1 (stereo not given)	.	39.9*	-33.3	11.7	0.8	-6.2	+	+
CCn1cc(/C=N/NC(=O)c2ccc(C#N)cc2F)c2ccccc21	-2.2	-2.8	.	24.6	0.0	-4.6	.	.
CCN(CC)S(=O)(=O)c1ccc(-c2cn3ccccc3n2)cc1	9.4	86.2*	.	5.4	.	.	158.1*	112.7*
SMILES	PrPC TRFRET	Mtb FBA inh	PrP 5UTR inh	GDH-TPI counter-1	PfHsp40 yeast	BJeLR viability	Mtb FBA confirm	GDH-TPI counter-2	others
CCc1cc(=O)oc2cc(C)cc(OCC(=O)NCc3cccnc3)c12	-4.2	71.6*	-4.6	-0.8	0.8	-2.0	+	+
O=C1Nc2ccc(S(=O)(=O)NCc3ccccn3)c3cccc1c23	-36.3	76.5*	-3.3	11.2	-1.9	5.5	66.8*	52.5*
CCCCNC(=S)N(CCN(CC)CC)Cc1cc2cc3c(cc2[nH]c1=O)OCO3	-11.3	32.3*	-5.9	32.9*	-0.7	-1.8	15.8	4.5	GDH-TPI DR=4.92*
CC(C)Cn1cc(-c2cccc3nccn23)cn1	-6.5	105.0*	.	4.4	.	.	-0.4	-1.6
Cc1ccc(C2NC(=O)c3c(sc4c3CCN(C)C4)N2)s1 (stereo not given)	-14.2	44.9*	-70.8	19.2	0.7	7.6	69.4*	71.2*
CCCc1cc(=O)oc2c(C)c(OC(C)C(=O)NCCN3CCOCC3)ccc12 (stereo not given)	1.1	17.3	-1.3	3.7	-1.0	6.7	.	.
CCCCN(C)C(=O)c1cc2cc3ccc(OC)cc3nc2o1	3.9	78.0*	-33.3	15.1	0.8	-4.1	3.0	2.1
Nc1nonc1NC(=O)NN=C1CCCCC1	-3.0	-1.9	3.3	14.0	-0.9	-3.2	.	.
COC(=O)c1ccc(C2C(C#N)=C(C)NC3=C2C(=O)CC(C)(C)C3)cc1 (stereo not given)	0.0	75.0*	3.2	12.8	0.1	1.3	81.9*	51.5*
Cc1cccc2c1-c1sc(C(=O)Nc3cccnc3)cc1CO2	-12.6	100.7*	-29.5	-0.9	0.3	4.9	1.1	-4.0
CC(=O)NN1C(=O)/C(=C\c2ccccc2)SC1=S	0.8	-4.7	-13.2	22.8	-0.1	-20.2	.	.
Cc1ccc(OCC(=O)OCC(=O)c2ccccc2)cc1C	3.9	-0.8	-0.7	-1.0	0.3	-5.3	.	.
NS(=O)(=O)c1ccc(CCNC(=O)c2cc(-c3cccs3)nc3ccccc23)cc1	-4.8	98.9*	-11.5	9.9	0.1	10.7	+	+
Cc1cc(OC(C)C(=O)NCCCN2CCOCC2)c2c(C)c(C)c(=O)oc2c1 (stereo not given)	-4.4	63.5*	-6.7	9.2	0.5	7.2	168.0*	180.8*

Source: PubChem (several laboratories)
